Results as given in PubChem BioAssay (NCATS).
Where “and” joins values, the source holds several entries; their conditions need not be identical. Identical values can stand only once. Results filed as inconclusive are left out. Calls of active or inactive are those of the source. The call rests on the fitted dose curve; in most records, active means well fitted curve in the direction sought with a large enough effect; inconclusive means small, poorly fitted or top-dose-only effect, or another doubt; inactive means no such curve, though single readings can be large; an effect the other way counts as inactive or inconclusive.

Columns and labels:
[1] = qHTS of pediatric cancer cell lines to identify multiple opportunities for drug repurposing: Primary screen for A673 cells (AID 1347092); further: nearly all actives have a fitted effect of over 45% in size
Summary of the method: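 48 h compound exposure, A673, 500-1,000 cells/well, 37 degrees C/5% CO2. MIPE: 11-point, 0.78 nM-46 µM; NPC: 8-point, 0.59 nM-46 µM (final). Readout CellTiter-Glo luminescence after 15 min RT.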

[2] = qHTS of pediatric cancer cell lines to identify multiple opportunities for drug repurposing: Primary screen for BT-37 cells (AID 1347094)
Summary of the method: (§1)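 Following a 5-hour attachment period, cells at 500-1,000/well received compounds and were cultured for 48 hours. CellTiter-Glo was added and luminescence read to estimate viable, metabolically active cells.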

[3] = qHTS of pediatric cancer cell lines to identify multiple opportunities for drug repurposing: Primary screen for NB-EBc1 cells (AID 1347095)
Summary of the method: as §1

[4] = qHTS of pediatric cancer cell lines to identify multiple opportunities for drug repurposing: Primary screen for U-2 OS cells (AID 1347096); further: nearly all actives have a fitted effect of over 50% in size
Summary of the method: (§2)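 Cells (500-1,000/well) in growth media were settled 5 h at 37 degrees C, then given compounds for 48 h. Viability was read as CellTiter-Glo luminescence. Primary runs used MIPE at 11 points (0.78 nM-46 µM) and NPC at 8 points (0.59 nM-46 µM); follow-ups used 11 points.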

[5] = qHTS of pediatric cancer cell lines to identify multiple opportunities for drug repurposing: Primary screen for Saos-2 cells (AID 1347097); further: nearly all actives have a fitted effect of over 40% in size
Summary of the method: as §1

[6] = qHTS of pediatric cancer cell lines to identify multiple opportunities for drug repurposing: Primary screen for LAN-5 cells (AID 1347100)
Summary of the method: as §2

[7] = qHTS of pediatric cancer cell lines to identify multiple opportunities for drug repurposing: Primary screen for BT-12 cells (AID 1347101); further: nearly all actives have a fitted effect of over 25% in size
Summary of the method: (§3)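 Cells (500-1,000/well) rested 5 h, then received compounds for 48 h; metabolically active cells were measured by CellTiter-Glo luminescence. Final concentrations spanned up to 46 µM (MIPE, 11-point) or 0.59 nM-46 µM (NPC, 8-point) in primary screens, 11-point in follow-ups.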

[8] = qHTS of pediatric cancer cell lines to identify multiple opportunities for drug repurposing: Primary screen for SK-N-SH cells (AID 1347098); further: nearly all actives have a fitted effect of over 65% in size
Summary of the method: as §3

[9] = qHTS of pediatric cancer cell lines to identify multiple opportunities for drug repurposing: Primary screen for NB1643 cells (AID 1347099); further: nearly all actives have a fitted effect of over 50% in size
Summary of the method: as §1

Measured: Potency
Potency means the concentration at half of the fitted maximal effect.

Cc1cc(NS(=O)(=O)c2ccc(N)cc2)no1
not listed: [8] | [9]
inactive: all other assays above

NC(=O)c1cccc(N)c1
inactive: all assays above

C[C@@H]1CN(c2c(F)c(N)c3c(=O)c(C(=O)O)cn(C4CC4)c3c2F)C[C@H](C)N1
not listed: [9]
inactive: all other assays above

CC1=C(C(=O)O)N2C(=O)[C@@H](NC(=O)C(N)c3ccccc3)[C@H]2SC1 (some centres not stated)
not listed: [9]
inactive: all other assays above

NC1(c2ccc(-c3nc4ccn5c(=O)[nH]nc5c4cc3-c3ccccc3)cc2)CCC1
inactive: [4]
active: [1] 14.8 µM and 21.1 µM | [2] 6.85 µM | [3] 2.35 µM and 11.9 µM | [5] 10.5 µM | [8] 19.2 µM and 17.2 µM | [6] 3.72 µM | [7] 21.7 µM and 24.6 µM

COc1cc([C@@H]2c3cc4c(cc3[C@H](O)[C@H]3COC(=O)[C@H]23)OCO4)cc(OC)c1OC
inactive: [4] | [8]
active: [1] 84.1 nM and 1 nM | [2] 69.2 nM and 1 nM | [3] 8.4 nM and 1 nM | [5] 33.5 nM and 2.64 µM | [9] 59.6 nM | [6] 7.5 nM and 1 nM | [7] 55 nM and 1.9 nM

Cc1ccc(S(=O)(=O)N[C@@H](Cc2ccccc2)C(=O)CCl)cc1
active: [1] 14.8 µM | [2] 24.3 µM | [3] 16.6 µM | [5] 9.35 µM | [8] 21.5 µM | [9] 20900 nM | [6] 16.6 µM

CC1=NN(c2ccccc2)C(=O)C1
not listed: [9]
inactive: all other assays above

O=S(=O)(O)CCS
not listed: [9]
inactive: all other assays above

Cc1ccnc2c1NC(=O)c1cccnc1N2C1CC1
not listed: [8]
inactive: all other assays above

Cc1oc(=O)oc1CN1CCN(c2cc3c(cc2F)c(=O)c(C(=O)O)c2n3C(C)S2)CC1 (configuration not stated)
not listed: [9]
inactive: all other assays above

CC(C)(C)C(=O)OCOP(=O)(COCCn1cnc2c(N)ncnc21)OCOC(=O)C(C)(C)C
inactive: [4]
active: [1] 2.11 µM and 743 nM | [2] 3.47 µM and 10.9 µM | [3] 2.99 µM and 662 nM | [5] 26.6 µM and 23.5 µM | [8] 15.4 µM and 27.1 µM | [9] 11.9 µM and 18.7 µM | [6] 16.6 µM | [7] 11 µM and 17.2 µM

CCOc1cc(N)c(Cl)cc1C(=O)NCC1CN(Cc2ccc(F)cc2)CCO1 (configuration not stated)
not listed: [9]
inactive: all other assays above

CCCCS(=N)(=O)CCC(N)C(=O)O (configuration not stated)
active: [1] 23.5 µM
not listed: [8]
inactive: all other assays above

CC(C)C[C@H](NC(=O)[C@H](CCc1ccccc1)NC(=O)CN1CCOCC1)C(=O)N[C@@H](Cc1ccccc1)C(=O)N[C@@H](CC(C)C)C(=O)[C@@]1(C)CO1
active: [1] 10.6 nM and 18.7 nM | [2] 174 nM and 306 nM | [3] 53.1 nM and 29.6 nM | [4] 1.06 µM and 1.48 µM | [5] 42.2 nM and 93.5 nM | [6] 668 nM and 132 nM | [7] 87.1 nM and 137 nM

CNNCc1ccc(C(=O)NC(C)C)cc1
inactive: all assays above

COc1ccc2c(c1)c(CC(=O)OCC(=O)O)c(C)n2C(=O)c1ccc(Cl)cc1
not listed: [9]
inactive: all other assays above

CC(=O)[C@H]1CC[C@H]2[C@@H]3CC=C4C[C@@H](O)CC[C@]4(C)[C@H]3CC[C@]12C
not listed: [8]
inactive: all other assays above

C[C@@H](NCCCc1cccc(C(F)(F)F)c1)c1cccc2ccccc12
not listed: [5] | [8] | [9]
inactive: all other assays above

Cc1cccc(N(C)C(=S)Oc2ccc3ccccc3c2)c1
inactive: [1] | [2] | [3] | [4] | [6]
active: [8] 15.2 µM
